Screening data as filed in PubChem.
Compounds with a hit are over-represented: about 4.6% of the library has one in this group of screens.
PfHsp90 set2 = growth inhibition of PfHsp90-expressing yeast, primary screen, antimalarial PfHsp90 inhibitor project, S. cerevisiae, BacTiter-Glo luminescence, single point, set 2; BacTiter-Glo ATP, 48 h; yeast lacking PDR1 and PDR3 efflux regulators; inhibition, % at 9.4 µM; 310,000 tested, 0.32% active; AID 504621, 2011;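 active = every replicate shows inhibition above about 80%, whatever the replicate mean, limit read from the data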;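 note: 0% = DMSO neutral controls and 100% = 20 µM radicicol positive controls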
TIM10 inh = growth inhibitors of isogenic TIM10 control yeast, primary screen, counter-screen for tim10-1 yeast inhibitor project, luminescence, uHTS. inhibition, % at 10 µM. S. cerevisiae TIM10 strain growth, BacTiter-Glo luminescence, 24 h. 330,000 tested, 1.4% active;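 active = inhibition of 40% or more at the single tested concentration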;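 note: wild-type TIM10 isogenic control strain grown at permissive 25 °C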
NLRP3 yeast inh = NALP3 inflammasome inhibitors in reconstituted yeast, primary screen, luminescence, uHTS; AID 2825, 2010; inhibition, % at 10 µM; Yeast reconstituted NLRP3/ASC/caspase-1, beta-gal luminescence, 24 h; 330,000 tested, 0.39% active;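 active = inhibition of 50% or more; inactive = inhibition below 50%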;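 note: plate controls were induced DMSO wells for no effect and uninduced yeast grown without galactose for full effect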
SKKanGAS inh = S. pyogenes SKKanGAS growth inhibitors in kanamycin, primary screen, streptokinase expression inhibitor project, SKKanGAS strain, BacTiter-Glo luminescence. 6 h. inhibition, % at 7.5 µM. 300,000 tested, 1.3% active. AID 1662, 2009;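 active = mean replicate score, as percent of positive control median, at least 50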;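 note: strain carries kanamycin resistance gene driven by streptokinase promoter and grows in 40 µg/ml kanamycin; loss of luminescence reflects streptokinase promoter inhibition or plain growth inhibition; 0% = median of DMSO wells and 100% = positive control at its reference dose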
tim23-1 inh = growth inhibitors of tim23-1 mutant yeast, primary screen, luminescence, uHTS; S. cerevisiae tim23-1 growth, BacTiter-Glo luminescence, 24 h; inhibition, % at 20 µM; 330,000 tested, 1.3% active; AID 463212, 2010;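 active = growth inhibition of the mutant yeast at or above 50%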;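 note: temperature-sensitive mutant grown at 25 °C; plate controls were DMSO-treated mutant yeast for no effect and medium wells lacking yeast for full effect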
tim10-1 inh = growth inhibitors of tim10-1 mutant yeast, primary screen, luminescence, uHTS | AID 463190, 2010 | S. cerevisiae tim10-1 ts strain growth, BacTiter-Glo, 24 h | 330,000 tested, 2.2% active | inhibition, % at 20 µM;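 active = inhibition of at least 40%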;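 note: mutant grown at 25 °C; 0% = DMSO wells with yeast and 100% = wells holding no yeast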
NALP3 confirm = NALP3 inhibitors retested in yeast, confirmation, luminescence, single concentration; shares compounds with NLRP3 yeast inh; yeast expressing human NALP3; inhibition, % at 10 µM; 1,300 tested, 81% active; AID 435006, 2010; in the data active = inhibition above about 48%
Casp1-ASC yeast = CASP1-PYCARD signaling inhibition in yeast, confirmatory test, counterassay for NLRP3 inhibitor program, one-dose; shares compounds with NLRP3 yeast inh; yeast expressing Caspase-1-ASC, luminescence counter screen; inhibition, % at 10 µM; 1,000 tested, 66% active; AID 488784, 2010
NALP3 yeast rt = NALP3 inhibitors in yeast, repeat test, confirmation, luminescence, single concentration, retest. 1,000 tested, 53% active. inhibition, % at 10 µM. AID 488794, 2010. yeast expressing human NALP3, luminescence read-out. shares compounds with NLRP3 yeast inh
tim10-1 conf = growth inhibitors of tim10-1 mutant yeast, confirmation, single concentration, luminescence, S. cerevisiae; S. cerevisiae tim10-1 ts strain growth, BacTiter-Glo, 24 h; inhibition, % at 20 µM; 7,400 tested, 56% active; shares compounds with tim10-1 inh;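 active = inhibition of yeast growth at or above a set limit in either of two repeat tests at 20 µM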;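 note: tim10-1 mutant grown at permissive 25 °C to find synthetic lethal compounds; 0% = DMSO yeast wells and 100% = medium wells without yeast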
TIM10 conf = growth inhibitors of wild-type TIM10 yeast, confirmation, counter-screen for tim10-1 synthetic lethality project, single concentration, luminescence, S. cerevisiae. 4,600 tested, 63% active. inhibition, % at 10 µM. shares compounds with TIM10 inh. S. cerevisiae tim10 strain growth, BacTiter-Glo luminescence, 24 h;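 active = inhibition of yeast growth at or above a set limit in either of two replicates at 10 µM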;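 note: this counterscreen used the strain with wild-type TIM10; 0% = yeast with DMSO and 100% = medium wells lacking yeast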
tim23-1 conf = tim23-1 mutant yeast growth inhibitors, confirmation, luminescence, single concentration; shares compounds with tim23-1 inh; S. cerevisiae tim23-1 growth, BacTiter-Glo luminescence, 24 h; inhibition, % at 20 µM; 4,400 tested, 83% active;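 active = inhibition above about 39% in either of two replicate wells at 20 µM, limit read from the data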;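 note: temperature-sensitive tim23-1 mutant grown at 25 °C; 0% = DMSO wells with yeast and 100% = medium wells without yeast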
* marks the source's active call; other numbers are inactive results. Cut-off read from the data, not from the text of the source, unless noted: active = inhibition above about 50%; inactive = the rest.

For Cc1c(Cl)sn(-c2ccc(Cl)cc2)c1=O the results were PfHsp90 set2 111*, TIM10 inh 97*, NLRP3 yeast inh 56*, tim23-1 inh 55*, tim10-1 inh 96*, NALP3 confirm 34, Casp1-ASC yeast 69*, NALP3 yeast rt 50, tim10-1 conf 98*, TIM10 conf 100* and tim23-1 conf 99*.
CC1(NC(=O)N2CCCCC2)CCS(=O)(=O)C1 (centres undefined) was read as PfHsp90 set2 14, TIM10 inh 9, NLRP3 yeast inh 8, SKKanGAS inh -1, tim23-1 inh 1 and tim10-1 inh 10.
`c1ccc(-c2oc3ncnc(NCCCN4CCOCC4)c3c2-c2ccccc2)cc1` gave PfHsp90 set2 -1, TIM10 inh -23, NLRP3 yeast inh 36, SKKanGAS inh 15, tim23-1 inh 13 and tim10-1 inh 22.
`Fc1ccccc1CSc1nnc(-c2cnccn2)n1Cc1ccco1` gave PfHsp90 set2 -41, TIM10 inh 28, NLRP3 yeast inh -133, SKKanGAS inh -9, tim23-1 inh 27, tim10-1 inh 22 and NALP3 confirm -33.
Screening O=C(COC(=O)c1cnccn1)NC1CCCc2ccccc21 (centres undefined) returned PfHsp90 set2 -7, TIM10 inh -12, NLRP3 yeast inh 3, tim23-1 inh -1 and tim10-1 inh -6.
Screening C[C@@]12C(=O)Nc3ccc(Cl)cc3C(=O)N1[C@H]1c3ccccc3OC[C@@H]1[C@@H]2c1ccccc1 returned PfHsp90 set2 107*, TIM10 inh 0, NLRP3 yeast inh 79*, tim23-1 inh 61*, tim10-1 inh 23, NALP3 confirm 91*, Casp1-ASC yeast 70*, NALP3 yeast rt 66* and tim23-1 conf 57*.
For O=Cc1cn(-c2ccccc2)nc1-c1ccc2c(c1)OCCO2 the results were PfHsp90 set2 26, TIM10 inh 47*, NLRP3 yeast inh 50*, tim23-1 inh 72*, tim10-1 inh 53*, NALP3 confirm 57*, Casp1-ASC yeast 52*, NALP3 yeast rt 60*, tim10-1 conf 59*, TIM10 conf 62* and tim23-1 conf 78*.
For O=C(CCN1CCC(c2cccs2)=N1)c1cccs1 the results were TIM10 inh 63*, NLRP3 yeast inh 90*, SKKanGAS inh 16, tim23-1 inh 63*, tim10-1 inh 41*, NALP3 confirm 90*, Casp1-ASC yeast 96*, NALP3 yeast rt 87*, tim10-1 conf 30, TIM10 conf 69* and tim23-1 conf 84*.
`Cc1ccc(Cl)cc1NC(=O)CC(O)(C(F)(F)F)C(F)(F)F` gave PfHsp90 set2 -5, TIM10 inh 39, NLRP3 yeast inh 24, SKKanGAS inh 12, tim23-1 inh 53*, tim10-1 inh 55*, tim10-1 conf 57* and tim23-1 conf 56*.
Screening O=[N+]([O-])c1ccc(CSC2=NCCN2)cc1 returned PfHsp90 set2 15, TIM10 inh -4, NLRP3 yeast inh 3, SKKanGAS inh -2, tim23-1 inh -9 and tim10-1 inh -12.
`CCCCCCCCn1c(=O)c(C(=O)OC)c(N)c2ccccc21` gave TIM10 inh 32, NLRP3 yeast inh 60*, SKKanGAS inh 3, tim23-1 inh 64*, tim10-1 inh 36, NALP3 confirm 28 and tim23-1 conf 44*.
For Cc1coc2c(C)c3oc(=O)c(CCC(=O)N[C@@H](C)C(=O)N[C@@H](Cc4ccccc4)C(=O)O)c(C)c3cc12 the results were PfHsp90 set2 -1, TIM10 inh 5, NLRP3 yeast inh -2, SKKanGAS inh 9, tim23-1 inh -4 and tim10-1 inh 9.
`COc1ccc(Cl)cc1S(=O)(=O)NC(C)C(=O)NCCN1CCOCC1` (centres undefined) gave PfHsp90 set2 12.
For O=C(NCCC1=CCCCC1)c1c(O)nc2ccccn2c1=O the results were PfHsp90 set2 -22, TIM10 inh 31, NLRP3 yeast inh 63*, SKKanGAS inh 3, tim23-1 inh 56*, tim10-1 inh 51*, NALP3 confirm 76*, Casp1-ASC yeast 52*, NALP3 yeast rt 55*, tim10-1 conf -6 and tim23-1 conf 56*.
C[C@H](CO)N1C[C@H](C)[C@@H](CN(C)Cc2ccc(-c3ccccc3)cc2)Oc2c(NC(=O)Nc3ccc(C(F)(F)F)cc3)cccc2C1=O was read as PfHsp90 set2 -3, TIM10 inh 7, NLRP3 yeast inh 15, tim23-1 inh -10 and tim10-1 inh -11.
CCCC1CCC(c2ccc(C(=O)NN)cc2)CC1 (centres undefined) was read as PfHsp90 set2 3, TIM10 inh 47*, NLRP3 yeast inh 51*, SKKanGAS inh 1, tim23-1 inh 55*, tim10-1 inh 32, NALP3 confirm 35, TIM10 conf 32* and tim23-1 conf 18.
`COc1ccc(/C=C/C(=O)Nc2ccc3c(c2)CCC3)cc1OC` gave PfHsp90 set2 -4, TIM10 inh 21, NLRP3 yeast inh 59*, SKKanGAS inh -12, tim23-1 inh 54*, tim10-1 inh -36, NALP3 confirm 26 and tim23-1 conf 55*.
